We go through one sequence from article PMC7862700, “An all-to-all approach to the identification of sequence-specific readers for epigenetic DNA modifications on cytosine”.

Common to all, as to experiment: DAPPL (digital affinity profiling via proximity ligation, sequencing); 10 mM Tris-HCl pH 7.5, 50 mM NaCl, 1 mM DTT, 4% glycerol, room temperature, 30 min; GST-TFs on glutathione beads, 16-mer random dsDNA library, 0.1% formaldehyde crosslink after washing; high values mean tight binding
In one assay the target is T1, FEV (Homo sapiens, UniProt Q99581 1-238).
T1 sequence: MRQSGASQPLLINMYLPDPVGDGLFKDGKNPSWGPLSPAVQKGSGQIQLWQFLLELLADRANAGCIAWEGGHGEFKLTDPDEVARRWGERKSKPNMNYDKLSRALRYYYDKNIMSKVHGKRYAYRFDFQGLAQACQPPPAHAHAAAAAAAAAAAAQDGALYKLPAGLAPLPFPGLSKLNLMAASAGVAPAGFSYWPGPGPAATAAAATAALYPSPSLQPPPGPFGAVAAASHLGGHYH
The settings on record: protein: recombinant; tags: N-terminal GST; dsDNA, one strand shown. A digest of the protocol:
(§1)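 Human transcription factors were made in yeast as GST fusions, captured on glutathione beads and barcoded with DNA. With a tag-only sample included, the pool was incubated with 200 nmole of a random double-stranded 16-mer DNA library in Tris/NaCl/DTT/glycerol buffer at room temperature for 30 min, then crosslinked with 0.1% formaldehyde after washing, ligated by proximity, amplified and sequenced. For binding signal, each hexamer's read frequency for a factor is divided by its frequency for the tag-only sample.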

The target in a further assay is ETV5 (Homo sapiens, UniProt P41161 1-510). The following applies: protein: recombinant; tags: N-terminal GST; dsDNA, one strand shown. A digest of the protocol: as §1
Chain of ETV5 (P41161 whole entry): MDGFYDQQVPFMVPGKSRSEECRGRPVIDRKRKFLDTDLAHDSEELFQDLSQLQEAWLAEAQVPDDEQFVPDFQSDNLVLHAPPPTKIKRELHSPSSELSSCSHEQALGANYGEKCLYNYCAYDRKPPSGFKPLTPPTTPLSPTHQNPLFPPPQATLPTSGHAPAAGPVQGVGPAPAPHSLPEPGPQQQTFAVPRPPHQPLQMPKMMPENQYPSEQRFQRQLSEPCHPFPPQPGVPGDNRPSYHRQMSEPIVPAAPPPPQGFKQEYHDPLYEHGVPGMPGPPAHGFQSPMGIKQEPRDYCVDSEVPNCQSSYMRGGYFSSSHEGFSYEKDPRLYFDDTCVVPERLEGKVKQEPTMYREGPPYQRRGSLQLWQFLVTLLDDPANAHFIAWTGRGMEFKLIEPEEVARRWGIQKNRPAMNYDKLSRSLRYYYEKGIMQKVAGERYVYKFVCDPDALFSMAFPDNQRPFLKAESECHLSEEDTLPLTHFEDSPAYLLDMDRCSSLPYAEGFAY
The next assay deals with HSF1 (Homo sapiens, UniProt Q00613 1-529). The settings on record: protein: recombinant; tags: N-terminal GST; chain copies: 3; dsDNA, one strand shown. Summed up:
as §1

For a further assay, the target named is T2, SPIC (Homo sapiens, UniProt Q8N5J4 1-248).
T2 sequence: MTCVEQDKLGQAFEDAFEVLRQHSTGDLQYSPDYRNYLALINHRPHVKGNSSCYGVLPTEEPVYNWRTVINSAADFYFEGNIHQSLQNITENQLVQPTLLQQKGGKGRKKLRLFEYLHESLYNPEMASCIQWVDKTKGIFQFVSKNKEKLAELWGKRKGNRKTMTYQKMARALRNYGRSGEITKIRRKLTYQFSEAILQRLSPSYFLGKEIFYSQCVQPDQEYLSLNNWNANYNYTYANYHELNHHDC
The settings on record: protein: recombinant; tags: N-terminal GST; dsDNA, one strand shown. Summed up: as §1

Another assay addresses ELF4 (Homo sapiens, UniProt Q99607 1-663). The following applies: protein: recombinant; tags: N-terminal GST; dsDNA, one strand shown. A digest of the protocol: as §1
A further assay deals with T3, ELK4 (Homo sapiens, UniProt P28324-2 1-405).
T3 sequence: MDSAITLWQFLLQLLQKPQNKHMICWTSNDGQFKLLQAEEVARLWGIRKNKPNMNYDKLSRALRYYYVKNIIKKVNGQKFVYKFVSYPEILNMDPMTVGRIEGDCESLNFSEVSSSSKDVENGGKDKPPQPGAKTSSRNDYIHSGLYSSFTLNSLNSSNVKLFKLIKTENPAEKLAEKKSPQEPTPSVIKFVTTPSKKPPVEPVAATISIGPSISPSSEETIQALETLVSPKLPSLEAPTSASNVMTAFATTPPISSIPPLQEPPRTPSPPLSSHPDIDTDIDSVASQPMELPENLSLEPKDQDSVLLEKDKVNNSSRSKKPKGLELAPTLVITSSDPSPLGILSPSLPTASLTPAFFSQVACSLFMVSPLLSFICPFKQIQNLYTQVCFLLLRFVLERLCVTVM
The following applies: protein: recombinant; tags: N-terminal GST; dsDNA, one strand shown. A digest of the protocol: as §1

The next assay addresses T4, ETV2 (Homo sapiens, UniProt O00321 1-342).
T4 sequence: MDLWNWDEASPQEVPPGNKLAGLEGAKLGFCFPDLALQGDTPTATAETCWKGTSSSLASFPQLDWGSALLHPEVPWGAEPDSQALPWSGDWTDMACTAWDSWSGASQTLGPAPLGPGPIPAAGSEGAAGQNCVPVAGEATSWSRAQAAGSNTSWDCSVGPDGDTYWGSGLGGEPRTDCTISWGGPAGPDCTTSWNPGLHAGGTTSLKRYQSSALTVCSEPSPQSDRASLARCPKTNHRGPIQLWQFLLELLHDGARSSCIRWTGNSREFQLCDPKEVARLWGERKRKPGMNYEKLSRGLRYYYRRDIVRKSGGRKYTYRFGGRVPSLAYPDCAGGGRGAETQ
The following applies: protein: recombinant; tags: N-terminal GST; dsDNA, one strand shown. Summed up: as §1

The next assay deals with T5, ELF3 (Homo sapiens, UniProt P78545 1-371).
T5 sequence: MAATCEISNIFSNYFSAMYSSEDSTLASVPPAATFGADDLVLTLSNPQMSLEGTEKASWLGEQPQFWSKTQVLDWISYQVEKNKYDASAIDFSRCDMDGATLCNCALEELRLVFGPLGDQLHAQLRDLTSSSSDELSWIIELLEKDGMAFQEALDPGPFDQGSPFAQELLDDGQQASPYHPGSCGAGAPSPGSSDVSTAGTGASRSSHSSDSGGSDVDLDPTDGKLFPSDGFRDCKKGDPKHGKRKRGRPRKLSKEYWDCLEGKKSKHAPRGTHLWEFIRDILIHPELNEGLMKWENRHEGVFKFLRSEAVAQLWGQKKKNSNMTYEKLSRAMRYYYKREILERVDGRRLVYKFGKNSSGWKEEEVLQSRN
The following applies: protein: recombinant; tags: N-terminal GST; dsDNA, one strand shown. A digest of the protocol: as §1

Another assay addresses CRX (Homo sapiens, UniProt O43186 1-299). The following applies: protein: recombinant; tags: N-terminal GST; dsDNA, one strand shown. A digest of the protocol:
as §1

The target of another assay is ETV1 (Homo sapiens, UniProt P50549 1-477). The settings on record: protein: recombinant; tags: N-terminal GST; dsDNA, one strand shown. A digest of the protocol: as §1
Chain of ETV1 (P50549 whole entry): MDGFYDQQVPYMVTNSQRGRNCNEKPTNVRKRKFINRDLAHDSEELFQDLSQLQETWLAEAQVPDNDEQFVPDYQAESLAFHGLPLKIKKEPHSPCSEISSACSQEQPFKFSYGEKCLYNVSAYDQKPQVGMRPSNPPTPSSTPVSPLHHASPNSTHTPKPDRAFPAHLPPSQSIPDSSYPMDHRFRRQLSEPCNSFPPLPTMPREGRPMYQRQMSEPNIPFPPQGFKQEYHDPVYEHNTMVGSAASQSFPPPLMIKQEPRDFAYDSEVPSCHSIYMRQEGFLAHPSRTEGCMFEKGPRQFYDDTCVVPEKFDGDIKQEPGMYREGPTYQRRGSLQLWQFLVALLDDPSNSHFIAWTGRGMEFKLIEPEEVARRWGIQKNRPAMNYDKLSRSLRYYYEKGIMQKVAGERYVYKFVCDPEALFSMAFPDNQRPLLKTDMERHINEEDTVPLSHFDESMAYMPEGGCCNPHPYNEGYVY
The next assay has as its target T6, ERF (Homo sapiens, UniProt P50548 1-548).
T6 sequence: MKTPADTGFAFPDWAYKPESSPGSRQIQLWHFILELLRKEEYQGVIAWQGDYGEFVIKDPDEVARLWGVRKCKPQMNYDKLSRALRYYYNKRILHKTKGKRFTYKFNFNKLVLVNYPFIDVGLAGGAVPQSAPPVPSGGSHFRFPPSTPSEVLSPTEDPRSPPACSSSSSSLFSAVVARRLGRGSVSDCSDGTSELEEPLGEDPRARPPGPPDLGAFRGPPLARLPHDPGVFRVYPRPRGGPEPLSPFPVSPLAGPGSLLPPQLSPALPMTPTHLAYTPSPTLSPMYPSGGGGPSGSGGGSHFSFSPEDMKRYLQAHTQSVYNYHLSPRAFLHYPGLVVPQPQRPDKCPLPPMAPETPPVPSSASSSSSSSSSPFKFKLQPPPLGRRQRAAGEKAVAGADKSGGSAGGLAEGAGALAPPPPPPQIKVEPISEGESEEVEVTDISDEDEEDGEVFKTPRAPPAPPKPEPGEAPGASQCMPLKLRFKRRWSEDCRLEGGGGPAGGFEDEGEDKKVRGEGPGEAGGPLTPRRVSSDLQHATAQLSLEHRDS
The following applies: protein: recombinant; tags: N-terminal GST; dsDNA, one strand shown. A digest of the protocol: as §1

The next assay has as its target T7, ETV3L (Homo sapiens, UniProt Q6ZN32 1-361).
T7 sequence: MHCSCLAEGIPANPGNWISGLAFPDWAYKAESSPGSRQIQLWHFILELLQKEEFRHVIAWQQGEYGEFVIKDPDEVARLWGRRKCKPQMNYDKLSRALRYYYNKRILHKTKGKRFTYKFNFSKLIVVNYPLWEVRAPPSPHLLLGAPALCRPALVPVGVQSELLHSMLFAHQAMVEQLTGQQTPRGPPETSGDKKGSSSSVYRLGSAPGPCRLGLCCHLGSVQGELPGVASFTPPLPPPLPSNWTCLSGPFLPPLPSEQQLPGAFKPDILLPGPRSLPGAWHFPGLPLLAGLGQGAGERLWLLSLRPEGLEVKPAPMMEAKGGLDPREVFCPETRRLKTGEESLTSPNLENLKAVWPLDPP
The settings on record: protein: recombinant; tags: N-terminal GST; dsDNA, one strand shown. A digest of the protocol: as §1

The next assay concerns the target T8, ETS2 (Homo sapiens, UniProt P15036 1-469).
T8 sequence: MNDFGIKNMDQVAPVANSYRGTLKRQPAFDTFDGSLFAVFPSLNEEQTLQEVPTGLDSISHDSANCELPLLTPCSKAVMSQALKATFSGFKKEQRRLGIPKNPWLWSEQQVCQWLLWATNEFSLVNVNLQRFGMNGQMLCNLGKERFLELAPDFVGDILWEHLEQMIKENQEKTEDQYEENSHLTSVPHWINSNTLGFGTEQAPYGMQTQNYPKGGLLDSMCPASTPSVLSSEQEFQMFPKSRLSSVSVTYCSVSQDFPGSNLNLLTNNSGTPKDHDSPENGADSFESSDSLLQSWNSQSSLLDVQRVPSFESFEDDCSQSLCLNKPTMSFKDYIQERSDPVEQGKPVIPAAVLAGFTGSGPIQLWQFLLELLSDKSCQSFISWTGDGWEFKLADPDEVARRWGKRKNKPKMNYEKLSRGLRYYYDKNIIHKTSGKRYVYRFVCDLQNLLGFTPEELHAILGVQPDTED
The settings on record: protein: recombinant; tags: N-terminal GST; dsDNA, one strand shown. A digest of the protocol: as §1

A further assay has as its target T9, SPDEF (Homo sapiens, UniProt O95238 1-335).
T9 sequence: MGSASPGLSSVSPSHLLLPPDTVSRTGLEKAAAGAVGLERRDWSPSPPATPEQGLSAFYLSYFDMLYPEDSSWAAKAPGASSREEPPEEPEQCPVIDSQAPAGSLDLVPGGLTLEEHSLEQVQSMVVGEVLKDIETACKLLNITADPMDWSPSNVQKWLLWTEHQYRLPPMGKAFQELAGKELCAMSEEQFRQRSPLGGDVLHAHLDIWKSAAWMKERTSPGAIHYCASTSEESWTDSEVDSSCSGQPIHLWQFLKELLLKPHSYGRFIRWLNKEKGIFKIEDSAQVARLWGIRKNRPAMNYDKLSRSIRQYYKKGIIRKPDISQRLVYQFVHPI
The settings on record: protein: recombinant; tags: N-terminal GST; dsDNA, one strand shown. Summed up:
as §1

The next assay concerns the target T10, ETV7 (Homo sapiens, UniProt Q9Y603 1-341).
T10 sequence: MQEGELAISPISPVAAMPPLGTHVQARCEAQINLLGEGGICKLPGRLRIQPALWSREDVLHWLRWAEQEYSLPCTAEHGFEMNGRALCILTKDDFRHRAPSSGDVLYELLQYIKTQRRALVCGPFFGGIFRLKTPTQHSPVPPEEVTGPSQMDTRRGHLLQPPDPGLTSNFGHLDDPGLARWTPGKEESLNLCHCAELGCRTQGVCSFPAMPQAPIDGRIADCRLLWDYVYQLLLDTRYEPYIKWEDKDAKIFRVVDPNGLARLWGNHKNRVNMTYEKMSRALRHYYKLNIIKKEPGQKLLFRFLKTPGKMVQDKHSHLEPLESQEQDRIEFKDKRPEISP
The settings on record: protein: recombinant; tags: N-terminal GST; dsDNA, one strand shown. Summed up:
as §1

Another assay addresses T11, ELF5 (Homo sapiens, UniProt Q9UKW6-2 1-255).
T11 sequence: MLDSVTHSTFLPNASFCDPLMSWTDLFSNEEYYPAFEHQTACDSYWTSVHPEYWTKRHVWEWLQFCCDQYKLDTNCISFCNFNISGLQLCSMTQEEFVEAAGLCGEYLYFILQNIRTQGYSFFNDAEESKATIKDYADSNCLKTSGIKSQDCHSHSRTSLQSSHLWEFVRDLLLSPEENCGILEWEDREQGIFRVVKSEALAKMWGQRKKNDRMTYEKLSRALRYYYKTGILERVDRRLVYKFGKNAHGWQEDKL
The following applies: protein: recombinant; tags: N-terminal GST; dsDNA, one strand shown. A digest of the protocol:
as §1

A further assay deals with T12, ETV3 (Homo sapiens, UniProt P41162-2 1-143).
T12 sequence: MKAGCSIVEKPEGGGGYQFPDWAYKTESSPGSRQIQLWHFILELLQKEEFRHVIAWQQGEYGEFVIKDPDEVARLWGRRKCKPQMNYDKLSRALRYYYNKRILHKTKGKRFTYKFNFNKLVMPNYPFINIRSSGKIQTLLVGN
The following applies: protein: recombinant; tags: N-terminal GST; dsDNA, one strand shown. Summed up: as §1

For the next assay, the target named is ETV6 (Homo sapiens, UniProt P41212 1-452). The following applies: protein: recombinant; tags: N-terminal GST; dsDNA, one strand shown. Summed up: as §1
Chain of ETV6 (P41212 whole entry): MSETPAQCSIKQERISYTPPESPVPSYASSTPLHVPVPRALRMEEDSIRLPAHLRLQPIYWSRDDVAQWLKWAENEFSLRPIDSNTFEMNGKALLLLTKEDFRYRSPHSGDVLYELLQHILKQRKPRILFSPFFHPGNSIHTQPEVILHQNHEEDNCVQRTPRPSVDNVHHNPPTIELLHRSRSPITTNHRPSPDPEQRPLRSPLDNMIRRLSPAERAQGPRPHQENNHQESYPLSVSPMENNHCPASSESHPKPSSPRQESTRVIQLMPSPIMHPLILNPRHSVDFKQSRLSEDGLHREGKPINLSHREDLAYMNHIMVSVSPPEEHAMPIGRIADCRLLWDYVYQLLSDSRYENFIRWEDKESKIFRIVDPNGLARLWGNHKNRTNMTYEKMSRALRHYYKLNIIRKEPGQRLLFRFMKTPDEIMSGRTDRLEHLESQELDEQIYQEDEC

Chain of CRX (O43186 whole entry): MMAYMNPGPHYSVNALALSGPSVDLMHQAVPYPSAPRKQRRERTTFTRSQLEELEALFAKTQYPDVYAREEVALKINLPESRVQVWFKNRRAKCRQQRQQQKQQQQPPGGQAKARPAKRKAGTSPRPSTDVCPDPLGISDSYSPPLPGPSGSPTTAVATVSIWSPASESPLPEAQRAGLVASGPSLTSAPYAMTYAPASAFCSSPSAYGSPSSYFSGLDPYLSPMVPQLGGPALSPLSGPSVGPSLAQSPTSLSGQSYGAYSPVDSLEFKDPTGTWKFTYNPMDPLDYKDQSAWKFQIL
Chain of HSF1 (Q00613 whole entry): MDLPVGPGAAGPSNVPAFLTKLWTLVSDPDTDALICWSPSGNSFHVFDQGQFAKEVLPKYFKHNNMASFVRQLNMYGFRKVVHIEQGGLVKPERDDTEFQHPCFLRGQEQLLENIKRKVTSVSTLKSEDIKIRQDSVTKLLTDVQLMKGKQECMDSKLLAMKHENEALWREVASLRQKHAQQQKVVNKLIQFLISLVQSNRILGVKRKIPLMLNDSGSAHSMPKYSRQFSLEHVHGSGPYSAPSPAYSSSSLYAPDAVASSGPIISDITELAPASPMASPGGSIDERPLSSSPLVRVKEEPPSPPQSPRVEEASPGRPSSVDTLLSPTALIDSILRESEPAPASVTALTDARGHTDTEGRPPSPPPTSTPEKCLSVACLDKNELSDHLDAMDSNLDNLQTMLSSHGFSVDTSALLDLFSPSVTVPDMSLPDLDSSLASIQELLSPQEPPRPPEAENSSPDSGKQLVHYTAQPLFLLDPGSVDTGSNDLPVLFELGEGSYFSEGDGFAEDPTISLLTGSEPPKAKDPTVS
Chain of ELF4 (Q99607 whole entry): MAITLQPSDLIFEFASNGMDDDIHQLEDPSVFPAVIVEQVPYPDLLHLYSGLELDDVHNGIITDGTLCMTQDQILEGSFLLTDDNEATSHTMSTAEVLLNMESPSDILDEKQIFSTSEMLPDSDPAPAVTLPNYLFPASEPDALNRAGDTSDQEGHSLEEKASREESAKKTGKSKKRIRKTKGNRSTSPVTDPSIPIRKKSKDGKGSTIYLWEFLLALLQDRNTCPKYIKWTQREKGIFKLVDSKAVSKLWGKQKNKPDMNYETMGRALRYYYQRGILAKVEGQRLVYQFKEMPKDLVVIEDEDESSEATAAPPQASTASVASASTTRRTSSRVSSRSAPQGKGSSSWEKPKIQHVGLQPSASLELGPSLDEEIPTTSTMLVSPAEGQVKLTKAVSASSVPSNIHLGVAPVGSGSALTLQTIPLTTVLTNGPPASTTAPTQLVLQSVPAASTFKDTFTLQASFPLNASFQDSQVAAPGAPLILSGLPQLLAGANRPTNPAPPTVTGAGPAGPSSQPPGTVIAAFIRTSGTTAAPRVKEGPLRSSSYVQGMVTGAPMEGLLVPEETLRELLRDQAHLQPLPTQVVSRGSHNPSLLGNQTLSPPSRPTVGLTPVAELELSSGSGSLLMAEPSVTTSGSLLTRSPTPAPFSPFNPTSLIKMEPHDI

Regarding CTACTA, the binding signal is 1.27 fold enrichment (6-mer frequency, TF over GST control) with FEV; 1.31 fold enrichment (6-mer frequency, TF over GST control) with ETV5; 1.43 fold enrichment (6-mer frequency, TF over GST control) with HSF1; 1.4 fold enrichment (6-mer frequency, TF over GST control) with SPIC; 1.29 fold enrichment (6-mer frequency, TF over GST control) with ELF4; 1.37 fold enrichment (6-mer frequency, TF over GST control) with ELK4. For the same sequence, the binding signal is 1.23 fold enrichment (6-mer frequency, TF over GST control) with ETV2; 1.35 fold enrichment (6-mer frequency, TF over GST control) with ELF3; 1.36 fold enrichment (6-mer frequency, TF over GST control) in the assay with CRX; 1.18 fold enrichment (6-mer frequency, TF over GST control) in the assay with ETV1; 1.35 fold enrichment (6-mer frequency, TF over GST control) with ERF; 1.29 fold enrichment (6-mer frequency, TF over GST control) with ETV3L. Also, the binding signal with ETS2 was 1.26 fold enrichment (6-mer frequency, TF over GST control); with SPDEF, 1.28 fold enrichment (6-mer frequency, TF over GST control); with ETV7, 1.44 fold enrichment (6-mer frequency, TF over GST control); with ELF5, 1.24 fold enrichment (6-mer frequency, TF over GST control); in the assay with ETV3 it was 1.23 fold enrichment (6-mer frequency, TF over GST control); in the assay with ETV6, 1.46 fold enrichment (6-mer frequency, TF over GST control).
